Reference: PubChem BioAssay
The source made the active and inactive calls. Unless noted, how the calls were made is not given here.

Legend:
[1] = tested on: XIP peptide (Xip251-270) binding; assay: XIP fragment 251-270 binding compounds – biochemical, small-molecule microarray, fluorescence 635/667 nm, 0.1 µg/mL protein, primary screen (AID 1182); conditions: fluorescent protein binding, 635 nm, higher = more signal, called active from +8 up or from −8 down
[2] = tested on: XIP peptide (Xip251-270); assay: compounds binding XIP fragment 251-270 – biochemical, small-molecule microarray, fluorescence 635/667 nm, 0.5 µg/mL protein, primary screen (AID 1183); conditions: fluorescence 635 nm, higher = more signal
[3] = blood-stage malaria parasite viability loss – strain 3D7, DAPI fluorescence, 100 nL, primary screen (AID 1184);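 further: parasites grown inside human red blood cells in medium with human serum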; conditions: P. falciparum 3D7 growth, 3 d, higher = more signal
[4] = biological target: Homeobox protein Hox-A13 (Mus musculus) (UniProt Q62424); assay: disruptors of Hoxa13 oligonucleotide interaction – biochemical, fluorescence polarization, labeled oligonucleotide, primary screen (AID 1185); conditions: Hoxa13:DNA binding, 15 min, higher = more signal, called active from +8 up or from −8 down
Homeobox protein Hox-A13 (Mus musculus), sequence (Q62424 whole entry, looked up): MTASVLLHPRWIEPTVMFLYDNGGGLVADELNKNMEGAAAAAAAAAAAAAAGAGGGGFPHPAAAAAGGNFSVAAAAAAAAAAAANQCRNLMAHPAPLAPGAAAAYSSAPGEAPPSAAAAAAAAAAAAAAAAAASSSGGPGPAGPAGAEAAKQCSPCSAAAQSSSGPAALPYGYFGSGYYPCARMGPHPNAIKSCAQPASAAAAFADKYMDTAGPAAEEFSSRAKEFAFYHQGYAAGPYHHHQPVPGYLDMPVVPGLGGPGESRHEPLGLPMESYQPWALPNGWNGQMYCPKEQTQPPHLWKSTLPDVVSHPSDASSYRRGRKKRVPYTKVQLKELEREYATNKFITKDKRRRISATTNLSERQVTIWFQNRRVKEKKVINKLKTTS

[5] = blockers of DNA damage checkpoint Chk1 activation – imaging, HeLa, hydroxyurea, phospho-Chk1 antibody, percent positive cells, primary screen (AID 1186); conditions: hydroxyurea-induced phospho-Chk1 immunofluorescence imaging, higher = more signal
[6] = blockers of DNA damage checkpoint Chk1 activation – imaging, HeLa, hydroxyurea, phospho-Chk1 nuclear intensity, primary screen (AID 1187); conditions: hydroxyurea-induced phospho-Chk1 immunofluorescence imaging, higher = more signal

| Structure (SMILES) | composite z-score [1] | composite z-score [2] | z-score [3] | z-score [4] | z-score [5] | z-score [6] |
| --- | --- | --- | --- | --- | --- | --- |
| C[C@]1(C(=O)NCCN2CCOCC2)c2ccccc2C(=O)N(Cc2cc(F)cc(C(F)(F)F)c2)[C@H]1c1ccc(CO)cc1 | 1.14 (inactive) | 0.826 | -0.736 | -3.91 (inactive) | -0.69 (inactive) | -0.691 (inactive) |
| CCOC(=O)C[C@H]1[C@H](OC(=O)c2ccc(C(=O)c3ccccc3)cc2)[C@@H](NC(=O)CC(C)C)c2cc(OCCCO)ccc2N1C(=O)Cc1ccc(OC)cc1 | 0.595 (inactive) | 0.396 | -0.241 | -3.06 (inactive) | 0.291 (inactive) | -0.261 (inactive) |
| COC(=O)C1=CC(CCCO)=CC(C)N(Cc2cccc(OC(F)(F)F)c2)C=C1C(=O)OC (stereo not given) | 0.0257 (inactive) | 0.526 | -1.12 | -7.74 (inactive) | -0.249 (inactive) | -0.655 (inactive) |
| CC=CC(O)C1C=CC2C(=O)NC(=O)C2N1Nc1ccccn1 (stereo not given) | 2.39 (inactive) | 0.684 | -0.0521 | -1.1 (inactive) | 0.517 (inactive) | 0.359 (inactive) |
| O=C1C2C=CC(C(O)c3ccc4c(c3)OCO4)N(Nc3ccccc3)C2C(=O)N1c1ccccc1 (stereo not given) | 0.395 (inactive) | 0.795 | -0.214 | -1.49 (inactive) | 0.104 (inactive) | 0.614 (inactive) |
| C=C[C@@H](OC)[C@H](OC(=O)Nc1ccc(SC)cc1)c1ccc(OCCO)cc1 | -0.302 (inactive) | 0.709 | 0.0419 | -5.58 (inactive) | -0.0838 (inactive) | 0.168 (inactive) |
| CCOC(=O)C1=C[C@@H](C(C)(C)C)N(S(=O)(=O)c2ccc(C)cc2)[C@H]1c1ccccc1 | 0.19 (inactive) | 0.311 | -2.01 | -0.661 (inactive) | 0.327 (inactive) | -0.0853 (inactive) |
| CC(C)=CCCC(C)=CC(O)C1C=CC2C(=O)N(c3ccccc3)C(=O)C2N1Nc1ccccc1F (stereo not given) | 0.0917 (inactive) | 0.546 | 0.203 | -3.38 (inactive) | 0.0156 (inactive) | 0.0908 (inactive) |
| CC(C)C(=C=CC[C@@H](O)c1cccc(OCCO)c1)C[C@@H](O)COCc1ccccc1 | -0.096 (inactive) | 0.294 | -1.18 | -4.48 (inactive) | -1.66 (inactive) | -0.631 (inactive) |
| C=C(COC)C(=O)CC[C@H](OC(=O)c1cccnc1)c1ccc(CO)o1 | 0.0246 (inactive) | 0.193 | 0.535 | -4.81 (inactive) | 0.169 (inactive) | -0.143 (inactive) |
| [N-]=[N+]=Nc1ccccc1C[C@]1(C(=O)O)N=C(c2ccc(OCCCO)cc2)O[C@H]1c1ccccc1N=[N+]=[N-] | 0.466 (inactive) | 0.532 | -1.5 | -4.13 (inactive) | -0.281 (inactive) | 0.0939 (inactive) |
| COc1cc(NN2C(C(O)C3CCCCC3)C=CC3C(=O)N(C)C(=O)C32)cc(OC)c1OC (stereo not given) | 0.123 (inactive) | 0.704 | -0.246 | -4.48 (inactive) | 0.281 (inactive) | 0.264 (inactive) |
| COC(=O)C1=CC(CCCO)=CC(c2ccc(CN3CCCC3)cc2)N(Cc2cc3c(cc2Br)OCO3)C=C1C(=O)OC (stereo not given) | 2.27 (inactive) | 0.727 | -1.41 | -3.44 (inactive) | 0.119 (inactive) | 0.656 (inactive) |
| O=C1[C@@]23C=C(Br)[C@H](C[C@@H]2COC3)[C@@]12CO2 | -0.0944 (inactive) | 0.0556 | 2.53 | 0.786 (inactive) | 0.854 (inactive) | 0.352 (inactive) |
| C=CCN1C(=O)[C@@]2(O[C@@H](CCO)[C@H]([Si](C)(C)c3ccc(OC)cc3)[C@H]2C)c2cc(N3CCOC3=O)ccc21 | 0.341 (inactive) | 0.68 | -2.39 | -5.97 (inactive) | -0.0674 (inactive) | 0.0448 (inactive) |
| Cc1ccc(S[C@]2(C(=O)NCc3ccccc3)CC(=O)N(Cc3cc(C(F)(F)F)cc(C(F)(F)F)c3)[C@@H]2c2ccc(CO)cc2I)cc1 | 1.16 (inactive) | -0.474 | -0.261 | -1.82 (inactive) | 0.0563 (inactive) | 0.249 (inactive) |
| CCCCC(=C=CC[C@H](O)c1ccc(OCCO)cc1)C[C@H](O)c1cc(Cl)cc(Cl)c1O | -0.0399 (inactive) | 0.416 | -1.51 | -2.25 (inactive) | -0.0695 (inactive) | -0.301 (inactive) |
| C=C(/C(=C/C[C@@H](OC(=O)c1ccncc1)c1cccc(OCCO)c1)c1cnc2ccccc2c1)C(C)C | 0.601 (inactive) | 0.602 | -2.88 | -4.48 (inactive) | 0.242 (inactive) | 0.258 (inactive) |

| Structure (SMILES) | composite z-score [1] | composite z-score [2] | z-score [3] | z-score [4] | z-score [5] | z-score [6] |
| --- | --- | --- | --- | --- | --- | --- |
| CC1(C)C(=O)C(c2ccccc2)=C2CN3C(=O)N(CCc4ccccc4)C(=O)C3(Cc3ccc(C(F)(F)F)cc3)C=C21 (stereo not given) | 0.251 (inactive) | 0.279 | -0.745 | -1.55 (inactive) | 0.175 (inactive) | 0.0024 (inactive) |
| O=C1C2C=CC(C(O)C=Cc3ccc([N+](=O)[O-])cc3)N(Nc3ccccc3)C2C(=O)N1c1ccccc1 (stereo not given) | -0.375 (inactive) | 0.596 | -0.054 | -4.58 (inactive) | -0.744 (inactive) | -0.913 (inactive) |
| CN(C)CCCCCCNC(=O)[C@@H]1C[C@@H]2C(=O)N[C@@H](CCCCN)C(=O)N2[C@@H]1c1ccc(O)cc1 | 0.802 (inactive) | 0.753 | -1.02 | -1.14 (inactive) | 0.291 (inactive) | 0.481 (inactive) |
| C=C(CCCC)C(=O)CC[C@@H](OC(=O)c1cccnc1)c1ccc(OCCO)cc1 | 0.408 (inactive) | 0.713 | -2.28 | -3.82 (inactive) | 1.27 (inactive) | 1.21 (inactive) |
| COc1ccc([Si](C)(C)[C@@H]2[C@@H](CC(=O)N3Cc4ccccc4C[C@H]3CO)O[C@]3(C(=O)N(c4ccccc4)c4ccccc43)[C@H]2C)cc1 | 3.93 (inactive) | 0.546 | -2.38 | -4.85 (inactive) | -0.0103 (inactive) | -0.192 (inactive) |
| O=C1C2C=CC(C(O)c3cc(C(F)(F)F)cc(C(F)(F)F)c3)N(Nc3ccccc3F)C2C(=O)N1c1ccccc1 (stereo not given) | 1.22 (inactive) | 0.481 | 0.915 | -2.39 (inactive) | 0.563 (inactive) | 0.544 (inactive) |
| COc1ccc([Si](C)(C)[C@H]2[C@H](CC(=O)N3Cc4ccccc4C[C@H]3CO)O[C@@]3(C(=O)N(Cc4ccc(N5C(=O)c6cccc7cccc5c67)cc4)c4ccccc43)[C@@H]2C)cc1 | 1.23 (inactive) | 0.738 | -1.79 | -2.7 (inactive) | -1.02 (inactive) | -0.113 (inactive) |
| O=c1cccc(-c2ccco2)o1 | -0.103 (inactive) | 0.337 | 2.05 | -1.92 (inactive) | 0.0593 (inactive) | -0.106 (inactive) |
| COCCOC(=O)N1C(=O)[C@@]2(c3cc(C#Cc4ccc(OC)cc4)ccc31)[C@H](C(=O)NC[C@H](O)c1ccccc1)[C@H]1C(=O)O[C@H](c3ccccc3)[C@H](c3ccccc3)N1[C@@H]2c1ccc(OCCO)cc1 | 0.271 (inactive) | 0.591 | -2.17 | 1.56 (inactive) | 0.0092 (inactive) | 0.117 (inactive) |
| COc1ccc([Si](C)(C)[C@H]2[C@H](CCO)O[C@@]3(C(=O)N(Cc4ccccc4)c4ccc(N5C(=O)c6ccccc6Oc6ccccc65)cc43)[C@@H]2C)cc1 | 0.823 (inactive) | 0.601 | -1.75 | -1.76 (inactive) | 0.564 (inactive) | -0.608 (inactive) |
| CC(C)C[C@@H]1NC(=O)[C@@H]2C[C@H](C(=O)NCCCCCC[N+](C)(C)C)[C@H](c3cccc(OCCO)c3)N2C1=O | 0.753 (inactive) | 0.869 | 0.169 | -5.12 (inactive) | -0.282 (inactive) | -0.178 (inactive) |
| Nc1cc(Br)ccc1C(=O)O | 0.513 (inactive) | -0.244 | 1.1 | 0.686 (inactive) | 0.132 (inactive) | 0.343 (inactive) |
| CC(C)[C@H]1NC(=O)[C@@]23C(=O)N[C@@H](Cc4ccccc4)C2[C@H](C)[C@@]2(C)O[C@H]2C3/C=C/CCC/C=C/CNC(=O)[C@H](Cc2ccccc2)NC1=O (stereo not given in full) | 0.621 (inactive) | 0.741 | -1.83 | -6.22 (inactive) | -0.165 (inactive) | -0.0036 (inactive) |
| C=C(C)C1CCC(C(O)C2C=CC3C(=O)N(C)C(=O)C3N2Nc2cc(OC)c(OC)c(OC)c2)CC1 (stereo not given) | 0.287 (inactive) | 0.596 | -0.593 | -5.2 (inactive) | -0.113 (inactive) | -0.431 (inactive) |
| CCCCCCCCCCC(O)C1C=CC2C(=O)N(c3ccccc3)C(=O)C2N1Nc1ccccc1F (stereo not given) | 1.69 (inactive) | 0.538 | 0.157 | 0.356 (inactive) | -0.745 (inactive) | -1.48 (inactive) |
| NC(=O)NCC#Cc1ccc2c(c1)[C@]1(C(=O)N2)[C@H](C(=O)N2CCN(c3ncccn3)CC2)[C@H]2C(=O)O[C@H](c3ccccc3)[C@H](c3ccccc3)N2[C@@H]1c1ccc(OCCO)cc1 | -0.134 (inactive) | 0.193 | -0.232 | -1.02 (inactive) | -0.216 (inactive) | -0.0071 (inactive) |
| COc1ccc([Si](C)(C)[C@@H]2[C@@H](CCn3cc([C@H](O)c4ccccc4)nn3)O[C@]3(C(=O)N(Cc4cccc(N5C(=O)c6cccc7cccc5c67)c4)c4ccccc43)[C@H]2C)cc1 | 0.368 (inactive) | 0.45 | -2.38 | -1.19 (inactive) | -0.779 (inactive) | -1.33 (inactive) |
